Screen size: about 3,200 compounds; about 300 (9.4%) showed activity. The entries come from a sample that favours actives as a whole.
System: A673/TR/shEF
Assay: cell viability (LOESS-normalised, relative to median of negative controls) (log2 ratio); higher = more viable cells (less compound effect), active = hit call of the paper (over 3 MAD below the median)
Conditions: treatment time: 72 h
Outline: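 A673/TR/shEF Ewing sarcoma cells were plated at 1,500 per well in 384-well plates and cultured with or without doxycycline, added 24 h before compounds, to induce EWS-FLI1 shRNA knockdown. Library compounds at two or more concentrations, alongside DMSO controls, were applied for three days. Cell viability was measured by CellTiter-Glo luminescence on an Envision reader. Readings were LOESS-corrected per plate, divided by the median of negative controls and log2-transformed, and hits were wells lying at least three median absolute deviations from the median of all screened wells.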

[1] = 0.25 µM, library screen: screen1, EWS-FLI1 expression: high (no doxycycline)
[2] = 0.25 µM, library screen: screen1, EWS-FLI1 expression: low (doxycycline-induced shRNA knockdown)
[3] = 2.5 µM, library screen: screen1, EWS-FLI1 expression: high (no doxycycline)
[4] = 2.5 µM, library screen: screen1, EWS-FLI1 expression: low (doxycycline-induced shRNA knockdown)
[5] = 0.25 µM, library screen: screen2, EWS-FLI1 expression: high (no doxycycline)
[6] = 0.25 µM, library screen: screen2, EWS-FLI1 expression: low (doxycycline-induced shRNA knockdown)
[7] = 2.5 µM, library screen: screen2, EWS-FLI1 expression: high (no doxycycline)
[8] = 2.5 µM, library screen: screen2, EWS-FLI1 expression: low (doxycycline-induced shRNA knockdown)
[9] = 0.103 µM, library screen: screen3, EWS-FLI1 expression: high (no doxycycline)
[10] = 0.103 µM, library screen: screen3, EWS-FLI1 expression: low (doxycycline-induced shRNA knockdown)
[11] = 0.308 µM, library screen: screen3, EWS-FLI1 expression: high (no doxycycline)
[12] = 0.308 µM, library screen: screen3, EWS-FLI1 expression: low (doxycycline-induced shRNA knockdown)
[13] = 0.926 µM, library screen: screen3, EWS-FLI1 expression: high (no doxycycline)
[14] = 0.926 µM, library screen: screen3, EWS-FLI1 expression: low (doxycycline-induced shRNA knockdown)
[15] = 2.8 µM, library screen: screen3, EWS-FLI1 expression: high (no doxycycline)
[16] = 2.8 µM, library screen: screen3, EWS-FLI1 expression: low (doxycycline-induced shRNA knockdown)
[17] = 8.3 µM, library screen: screen3, EWS-FLI1 expression: high (no doxycycline)
[18] = 8.3 µM, library screen: screen3, EWS-FLI1 expression: low (doxycycline-induced shRNA knockdown)
[19] = 25 µM, library screen: screen3, EWS-FLI1 expression: high (no doxycycline)
[20] = 25 µM, library screen: screen3, EWS-FLI1 expression: low (doxycycline-induced shRNA knockdown)
[21] = 0.025 µM, library screen: screen1, EWS-FLI1 expression: high (no doxycycline)
[22] = 0.025 µM, library screen: screen1, EWS-FLI1 expression: low (doxycycline-induced shRNA knockdown)
[23] = 25 µM, library screen: screen1, EWS-FLI1 expression: high (no doxycycline)
[24] = 25 µM, library screen: screen1, EWS-FLI1 expression: low (doxycycline-induced shRNA knockdown)

Measured: cell viability (log2)

COc1cccc(CN2CCN(Cc3c[nH]c4ccccc34)CC2)c1
inactive: [1] 0.11 | [2] 0.105 | [3] 0.138 | [4] 0.0572

NCC(O)c1ccc(O)c(O)c1 (configuration not stated)
inactive: [6] 0.0558 | [7] 0.0351 | [8] -0.00208
active: [5] -0.177

CNC[C@H](O)c1ccc(O)c(O)c1
inactive: [9] 0.00528 | [10] 0.0495 | [1] 0.106 | [2] 0.0509 | [5] 0.169 | [6] 0.0474 | [11] 0.079 | [12] 0.091 | [13] 0.0631 | [14] 0.0893 | [3] 0.183 | [4] 0.209 | [7] 0.122 | [8] 0.099 | [15] 0.0488 | [16] 0.0524 | [17] -0.00361 | [18] 0.0638 | [19] 0.098 | [20] 0.00995

NC[C@H](O)c1ccc(O)c(O)c1
inactive: [1] 0.152 | [2] -0.0124 | [5] 0.069 | [6] 0.102 | [3] 0.127 | [4] 0.154 | [7] 0.0755 | [8] 0.101

CS(=O)(=O)CCCCN=C=S
inactive: [1] 0.17 | [2] 0.115 | [3] 0.227 | [4] 0.0923

NS(O)(O)Cc1noc2ccccc12
inactive: [5] 0.153 | [6] 0.0786 | [7] 0.183 | [8] 0.124

O=C(c1cc(-c2ccccc2)nc2ccccc12)N1CCCC1
inactive: [1] 0.0657 | [2] 0.0915 | [3] 0.129 | [4] -0.0754

O=C(c1cc(-c2ccccc2)nc2ccccc12)N1CCN(c2ccccc2)CC1
inactive: [1] 0.112 | [2] 0.0402 | [3] 0.113 | [4] 0.188

CC1CN(C(=O)c2cc(-c3ccccc3)nc3ccccc23)CC(C)O1 (configuration not stated)
inactive: [3] 0.0982 | [4] 0.0382
active: [1] -2.9 | [2] -2.55

Cc1cccc(C)c1OCC(N)C(C)C (configuration not stated)
inactive: [5] 0.0355 | [6] -0.033 | [7] 0.0196 | [8] 0.00962

COc1cccc2c1CCC1CC(=O)CC[C@]21C (some centres not stated)
inactive: [1] 0.0982 | [2] 0.0827 | [3] 0.058 | [4] 0.11

OC[C@@H](O)[C@@H](O)C(O)[C@H](O)[C@@H](O)CO (some centres not stated)
inactive: [1] 0.0348 | [2] 0.0046 | [3] 0.138 | [4] 0.018

CC(C)NCC(O)COc1cccc2ccccc12 (configuration not stated)
inactive: [1] 0.149 | [2] 0.0263 | [5] 0.19 | [6] 0.128 | [3] 0.146 | [4] -0.0491 | [7] 0.0197 | [8] 0.0681

CC(C)NC[C@H](O)COc1cccc2ccccc12
inactive: [5] 0.141 | [6] 0.0581 | [7] 0.131 | [8] 0.11

C=CCc1ccccc1OCC(O)CNC(C)C (configuration not stated)
active: [5] -0.203
inactive: [1] 0.0845 | [2] 0.135 | [6] 0.0871 | [3] 0.0928 | [4] 0.0547 | [7] 0.0869 | [8] 0.156

CN1[C@@H]2CC[C@@H]1CC(OC(c1ccccc1)c1ccccc1)C2 (some centres not stated)
inactive: [1] 0.132 | [2] 0.107 | [5] 0.135 | [6] 0.0858 | [3] 0.0835 | [4] 0.0797 | [7] 0.114 | [8] 0.0926

O=C(Nc1ccccc1)Nc1ccccc1
inactive: [1] -0.0389 | [2] 0.0106 | [3] 0.0741 | [4] -0.00546

O=C(CCCCCCC(=O)Nc1ccccc1)NO
inactive: [9] 0.0138 | [10] 0.0808 | [5] 0.16 | [6] 0.101 | [11] 0.0409 | [12] 0.115 | [13] 0.0465 | [14] 0.156 | [7] 0.0836 | [8] 0.0743 | [15] -0.083 | [16] -0.944
active: [17] -1.12 | [18] -0.391 | [19] -2.67 | [20] -1.56

O=C(Cc1ccccc1)NO
inactive: [1] 0.111 | [2] 0.0668 | [3] 0.126 | [4] 0.0445

Cc1c2oc3c(C)ccc(C(=O)NC4C(=O)NC(C(C)C)C(=O)N5CCCC5C(=O)N(C)CC(=O)N(C)C(C(C)C)C(=O)OC4C)c3nc-2c(C(=O)NC2C(=O)NC(C(C)C)C(=O)N3CCCC3C(=O)N(C)CC(=O)N(C)C(C(C)C)C(=O)OC2C)c(N)c1=O (configuration not stated)
active: [1] -4.25 | [2] -4.25 | [3] -4.23 | [4] -4.26

COc1ccc(OC)c(CN2CCN(Cc3ccc([N+](=O)[O-])cc3)CC2)c1
inactive: [1] 0.0199 | [2] 0.014 | [3] -0.0107 | [4] 0.0533

O=C(O)c1cc2cc(Cl)ccc2[nH]1
inactive: [1] 0.0631 | [2] -0.00653 | [3] 0.106 | [4] 0.0362

O=C(O)c1cc2cc(F)ccc2[nH]1
active: [5] -0.173
inactive: [1] 0.0776 | [2] -0.00933 | [6] 0.0925 | [3] 0.156 | [4] 0.00267 | [7] 0.154 | [8] 0.0908

O=C(O)c1cc2ccccc2[nH]1
inactive: [1] 0.123 | [2] 0.0929 | [3] 0.0969 | [4] 0.132

Cn1cnnc1SCC(=O)N1c2ccccc2CCc2ccccc21
inactive: [1] 0.0935 | [2] 0.0627 | [3] 0.0921 | [4] 0.0613

N#C/C(=C\c1ccc(O)c(O)c1)C(=O)Nc1ccccc1
active: [3] -0.16 | [23] -0.692
inactive: [21] 0.188 | [22] -0.0571 | [1] 0.155 | [2] 0.0428 | [5] 0.0861 | [6] 0.0194 | [4] 0.0541 | [7] 0.105 | [8] 0.00853 | [24] 0.0298

C[C@@H](NC(=O)/C(C#N)=C/c1ccc(O)c(O)c1)c1ccccc1
inactive: [5] 0.139 | [6] -0.0177 | [7] 0.152 | [8] 0.00798

O=C(O)c1cc([N+](=O)[O-])ccc1NCCCc1ccccc1
inactive: [1] 0.00351 | [2] 0.0513 | [5] 0.0917 | [6] 0.092 | [3] -0.0108 | [4] 0.0086 | [7] 0.0503 | [8] 0.0316

N#C/C(=C\c1ccc(O)c(O)c1)C(=O)NCc1ccccc1
inactive: [21] 0.245 | [22] 0.0652 | [1] 0.23 | [2] 0.104 | [5] 0.0885 | [6] 0.0797 | [7] 0.253 | [8] 0.0805 | [24] -0.0381
active: [3] -0.573 | [4] -0.157 | [23] -0.423

CC(C)c1cc(/C=C(\C#N)C(=O)NCCCc2ccccc2)cc(C(C)C)c1O
active: [3] -0.147 | [23] -0.351
inactive: [21] 0.249 | [22] 0.00192 | [1] 0.255 | [2] -0.0227 | [4] 0.113 | [24] 0.147

N#C/C(=C\c1ccc(O)c(O)c1)C(=O)NCCCc1ccccc1
inactive: [5] 0.175 | [6] 0.0501 | [7] 0.049 | [8] 0.115

C[C@H](NC(=O)/C(C#N)=C/c1ccc(O)c(O)c1)c1ccccc1
inactive: [5] 0.133 | [6] 0.0775 | [7] 0.118 | [8] 0.0876

O=C(O)Cc1ccc(O)c(O)c1
inactive: [5] 0.133 | [6] -0.00472 | [7] 0.0419 | [8] 0.108

N#C/C(=C\c1ccc(O)c(O)c1)C(=O)NCCc1ccccc1
inactive: [5] 0.142 | [6] 0.0983 | [7] 0.163 | [8] 0.0697

CC(=O)O[C@H]1CC[C@@]2(C)C(CC[C@]3(C)C2C(=O)C=C2C4[C@@H](C)[C@H](C)CC[C@]4(C(=O)O)CC[C@]23C)C1(C)C (some centres not stated)
inactive: [1] 0.0834 | [2] -0.0467 | [3] 0.137 | [4] -0.0143

Cc1nnc(SCC(=O)N2c3cc(C)c(C)cc3-c3c(ssc3=S)C2(C)C)s1
inactive: [1] 0.0437 | [2] 0.1 | [3] 0.106 | [4] 0.371

COc1cc(CN2CCN(Cc3ccccc3Br)CC2)cc(OC)c1OC
inactive: [1] 0.141 | [2] 0.0128 | [3] 0.124 | [4] -0.0338

COCCCN1C(=O)C(=Cc2sccc2C)SC1=S
inactive: [1] 0.112 | [2] 0.0557 | [3] 0.117 | [4] -0.0013

CC1=C(C(=O)Nc2ccccc2Cl)C(c2ccc(F)cc2)NC(=S)N1 (configuration not stated)
inactive: [1] 0.0751 | [2] -0.00334 | [3] 0.0684 | [4] -0.0806

CC(=O)CCC(=O)O
inactive: [1] 0.109 | [2] -0.0377 | [3] 0.149 | [4] 0.116

Nc1ccccc1C(=O)CC(N)C(=O)O (configuration not stated)
inactive: [1] 0.119 | [2] 0.0475 | [3] 0.0296 | [4] 0.178

Clc1ccc(CSC(Cn2ccnc2)c2ccc(Cl)cc2Cl)cc1 (configuration not stated)
inactive: [1] 0.0547 | [2] -0.0713 | [3] 0.0724 | [4] -0.143

Clc1ccc(COC(Cn2ccnc2)c2ccc(Cl)cc2Cl)c(Cl)c1 (configuration not stated)
inactive: [9] 0.0363 | [10] 0.054 | [1] 0.11 | [2] -0.0145 | [11] 0.0264 | [12] 0.0988 | [13] 0.0504 | [14] 0.0737 | [3] 0.143 | [4] 0.0636 | [15] 0.00663 | [16] 0.0754 | [17] -0.0261 | [18] 0.0596 | [19] -0.0834 | [20] 0.0583

Clc1ccc(COC(Cn2ccnc2)c2ccc(Cl)cc2Cl)cc1 (configuration not stated)
active: [19] -0.429
inactive: [9] -0.00584 | [10] 0.0214 | [1] 0.00613 | [2] -0.0476 | [11] 0.00202 | [12] -0.00564 | [13] 0.0175 | [14] 0.0368 | [3] 0.0561 | [4] 0.0348 | [15] -0.113 | [16] 0.0131 | [17] -0.0802 | [18] 0.0353 | [20] -0.0458

— the supplement of paper PMC6089552
